Structures can show the parent of a compound that is named as a salt. ± gives the standard deviation of the averaged measurements.

This assay relates to E. coli TESEC Alr+ wild-type control. The assay can be described thus: growth (OD600 after 10 h); higher = more growth (less inhibition). The conditions noted are these: compound 0.1 mM; raw OD600 reference: median of DMSO wells 0.49, cell-free background 0.052. Here is the method:
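TESEC Mtb Alr E. coli (ΔaraC ΔtolC ΔentC Δalr ΔdadX, arabinose-inducible Mtb Alr) or the Alr+ wild-type control strain, grown in defined M9-fructose medium without D-alanine in 96-well plates with Prestwick library compounds at 0.1 mM and 1% DMSO. Low Alr induction is 0.1 µM arabinose and high induction is 10 mM arabinose.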
`CC(C(=O)O)c1ccc(N2Cc3ccccc3C2=O)cc1` (stereo not given) [Indoprofen] registered a growth of 0.486 ± 0.053.

Compound `NC(=O)c1ncn([C@@H]2O[C@H](CO)[C@@H](O)[C@H]2O)n1` [Ribavirin] registered a growth of 0.54 ± 0.043.

For `C[C@]12CCC(=O)C=C1CC[C@@H]1[C@@H]2C(=O)C[C@@]2(C)[C@H]1CC[C@]2(O)C(=O)CO` [Cortisone], the growth amounted to 0.46 ± 0.066.

On to `COc1ccc(-c2cc(=O)c3c(O)cc(O[C@@H]4O[C@H](CO[C@@H]5O[C@@H](C)[C@H](O)[C@@H](O)[C@H]5O)[C@@H](O)[C@H](O)[C@H]4O)cc3o2)cc1O` [Diosmin], for which the growth was determined as 0.578 ± 0.14.

Compound `COc1ccc2[nH]c([S+]([O-])Cc3ncc(C)c(OC)c3C)nc2c1` (stereo not given) [Omeprazole] gave a growth of 0.409 ± 0.01.

As for `CN(C)CCN(Cc1cccs1)c1ccccn1` [Methapyrilene hydrochloride], the growth turned out to be 0.644 ± 0.021.

For `CN(C)c1ccc(O)c2c1C[C@H]1C[C@H]3[C@H](N(C)C)C(=O)C(C(N)=O)=C(O)[C@@]3(O)C(=O)C1=C2O` [Minocycline hydrochloride], the growth was found to be 0.0527 ± 0.00085.

`CCN(CC)CCOCCOC(=O)C1(c2ccccc2)CCCC1` [Carbetapentane citrate] gave a growth of 0.539 ± 0.035.

`NC[C@H]1O[C@H](O[C@H]2[C@H](O)[C@@H](O[C@H]3O[C@H](CO)[C@@H](O)[C@H](N)[C@H]3O)[C@H](N)C[C@@H]2N)[C@H](N)C[C@@H]1O` [Tobramycin] returned a growth of 0.04933 ± 0.00049.

On to `Cc1ccc(S(=O)(=O)NC(=O)NN2CCCCCC2)cc1` [Tolazamide], for which the growth worked out at 0.482 ± 0.053.

The compound `CN(CCOc1ccc(CC2SC(=O)NC2=O)cc1)c1ccccn1` (stereo not given) [Rosiglitazone Hydrochloride] displayed a growth of 0.327 ± 0.0092.

As for `CO[C@@]1(NC(=O)Cc2cccs2)C(=O)N2C(C(=O)O)=C(COC(N)=O)CS[C@@H]21` [Cefoxitin sodium salt], the growth was 0.0458 ± 0.00061.

`Nc1nc2ccc(OC(F)(F)F)cc2s1` [Riluzole hydrochloride] came in with a growth of 0.439 ± 0.011.

For the compound `Cc1ncc([N+](=O)[O-])n1CC(O)CCl` (stereo not given) [Ornidazole], the growth is 0.43 ± 0.049.

`O=C(Nc1cccc2c(=O)cc(-c3nnn[nH]3)oc12)c1ccc(OCCCCc2ccccc2)cc1` [Pranlukast]: the growth came to 0.46 ± 0.0055.

On to `CCOC(=O)C(C)(C)Oc1ccc(Cl)cc1` [Clofibrate], for which the growth stood at 0.609 ± 0.065.

Regarding `C[C@]1(Cn2ccnn2)[C@H](C(=O)O)N2C(=O)C[C@H]2S1(=O)=O` [Tazobactam], the growth was 0.0454 ± 0.00051.

With `Cc1cccc(C)c1OCC(C)N` (stereo not given) [Mexiletine hydrochloride], the growth came out at 0.399 ± 0.005.

Consider `CCCCNc1c(C(=O)OCC)c(C)nc2c1cnn2CC` [Tracazolate hydrochloride], for which the growth worked out at 0.335 ± 0.024.

Compound `CC(C)(O/N=C(\C(=O)N[C@@H]1C(=O)N2C(C(=O)[O-])=C(C[n+]3ccccc3)CS[C@H]12)c1csc(N)n1)C(=O)O` [Ceftazidime pentahydrate] returned a growth of 0.0473 ± 0.00053.

Compound `CC(=O)CCCCn1c(=O)c2c(ncn2C)n(C)c1=O` [Pentoxifylline] registered a growth of 0.489 ± 0.096.

As to `CN(CCOc1ccc(NS(C)(=O)=O)cc1)CCc1ccc(NS(C)(=O)=O)cc1` [Dofetilide], the growth stood at 0.589 ± 0.053.

Regarding `CC(=O)N[C@@H](CC(=O)N[C@@H](CCC(=O)O)C(=O)O)C(=O)O` [Spaglumic acid], the growth was found to be 0.522 ± 0.037.

Compound `CN1C(C(=O)Nc2ccccn2)=C(O)c2ccccc2S1(=O)=O` [Piroxicam] registered a growth of 0.4032 ± 0.0031.

Turning to `O=C1c2c(O)cccc2Cc2cccc(O)c21` [Anthralin], the growth was found to be 0.339 ± 0.015.

`COc1ccc(OC)c(C(O)CNC(=O)CN)c1` (stereo not given) [Midodrine hydrochloride] had a growth of 0.482 ± 0.043.

With `CCCc1nc(C)c2c(=O)nc(-c3cc(S(=O)(=O)N4CCN(CC)CC4)ccc3OCC)[nH]n12` [Vardenafil], the growth was determined as 0.55 ± 0.11.

As to `COC1=C(OC)C(=O)C(CCCCCCCCCCO)=C(C)C1=O` [Idebenone], the growth came to 0.0491 ± 0.0001.

For the compound `COc1cc(NC(C)CCCN)c2ncccc2c1` (stereo not given) [Primaquine diphosphate], the growth is 0.267 ± 0.025.

`Nc1ccn([C@@H]2CS[C@H](CO)O2)c(=O)n1` [Lamivudine] displayed a growth of 0.563 ± 0.13.

`O=C(O)CN(CCN(CC(=O)O)CC(=O)O)CCN(CC(=O)O)CC(=O)O` [Pentetic acid] had a growth of 0.0804 ± 0.0038.

Compound `Cc1ccc(S(=O)(=O)NC(=O)NN2CC3CCCC3C2)cc1` (stereo not given) [Gliclazide] returned a growth of 0.518 ± 0.074.

`CCOc1ccc2c(c1)C(C)=CC(C)(C)N2` [Ethoxyquin]: the growth stood at 0.3809 ± 0.0031.

Regarding `CN1CCc2cccc3c2[C@H]1Cc1ccc(O)c(O)c1-3` [R(-) Apomorphine hydrochloride hemihydrate], the growth was 0.467 ± 0.025.

Compound `CC(C)(C)NC(=O)[C@H]1CC[C@H]2[C@@H]3CC[C@H]4NC(=O)C=C[C@]4(C)[C@H]3CC[C@]12C` [Finasteride] yielded a growth of 0.351 ± 0.011.

`Cn1c(=O)c2c(ncn2CC2OCCO2)n(C)c1=O` [Doxofylline]: the growth was found to be 0.475 ± 0.076.

The compound `Cc1cccc(CN2CCN(C(c3ccccc3)c3ccc(Cl)cc3)CC2)c1` (stereo not given) [Meclozine dihydrochloride] came in with a growth of 0.427 ± 0.021.

Turning to `CCCCC(=O)N(Cc1ccc(-c2ccccc2-c2nnn[nH]2)cc1)[C@H](C(=O)O)C(C)C` [Valsartan], the growth stood at 0.557 ± 0.049.

The compound `C=CCSCC1Nc2cc(Cl)c(S(N)(=O)=O)cc2S(=O)(=O)N1` (stereo not given) [Althiazide] displayed a growth of 0.444 ± 0.049.

`CCc1nn(CCCN2CCN(c3cccc(Cl)c3)CC2)c(=O)n1CCOc1ccccc1` [Nefazodone HCl] yielded a growth of 0.0504 ± 0.00067.

For the origin of these results see the supplement of paper PMC9262897, “Low-cost anti-mycobacterial drug discovery using engineered E. coli” (Nature Communications, 2022).
